Our source for the PBM binding z-score values is the supplement of paper PMC6555819.

Test in all cases: PBM binding z-score (relative to random genomic background probes); higher = stronger binding; sequences stand for … in GC…GCGATTGACAGCGTAGAATGAAGG
In assay [1] the test system is FXR:RXRa (NR concentration 270 nM, RXRa partner concentration 90 nM). The essentials: (§1)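 Antibodies against each partner of ligand-free nuclear receptor dimers (one per run) detected binding on custom Agilent 4×180K protein-binding microarrays after 1 h incubation. The double-stranded probes had 34-nt variable regions carrying direct-repeat seeds, single-nucleotide variants, half-site ablations and random human genomic background sequences. Binding z-scores, from regression-normalized fluorescence, use the random background probes as reference.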

In assay [2] the test system is LXRa:RXRa (NR concentration 270 nM, RXRa partner concentration 90 nM). The essentials:
as §1

Assay [3] concerns LXRa homodimer (NR concentration 270 nM). The essentials: as §1
The subject of assay [4] is LXRb:RXRa (NR concentration 270 nM, RXRa partner concentration 90 nM). The essentials: as §1
For assay [5], the system named is LXRb homodimer (NR concentration 270 nM). The method, boiled down:
as §1

Assay [6] concerns PPARa:RXRa (NR concentration 270 nM, RXRa partner concentration 90 nM). The method, boiled down:
as §1

Assay [7] has as its system PPARg:RXRa (NR concentration 180 nM, RXRa partner concentration 90 nM). The essentials:
as §1

Assay [8] deals with PPARg:RXRa 270nM:90nM, anti-RXR (NR concentration 270 nM, RXRa partner concentration 90 nM). The method, boiled down:
as §1

For assay [9], the system named is PPARg:RXRa 30nM:10nM, anti-RXR (NR concentration 30 nM, RXRa partner concentration 10 nM). The essentials: as §1
The test system of assay [10] is PPARg:RXRa 90nM:30nM, anti-RXR (NR concentration 90 nM, RXRa partner concentration 30 nM). The method, boiled down:
as §1

For assay [11], the system named is PPARg:RXRa DBDmut IVT, anti-RXR (DBD mutation: RXRa K156A/R161A, NR concentration 270 nM, RXRa partner concentration 90 nM). The method, boiled down:
as §1

The subject of assay [12] is PPARg:RXRa IVT, anti-PPARg (NR concentration 270 nM, RXRa partner concentration 90 nM). The method, boiled down: as §1
The test system of assay [13] is PPARg DBDmut:RXRa IVT, anti-PPARg (DBD mutation: PPARg1 K132A/R137A, NR concentration 270 nM, RXRa partner concentration 90 nM). The essentials:
as §1

In assay [14] the test system is PPARg DBDmut IVT, anti-PPARg (DBD mutation: PPARg1 K132A/R137A, NR concentration 270 nM). The essentials:
as §1

The test system of assay [15] is PPARg homodimer (NR concentration 180 nM). The method, boiled down: as §1
Assay [16] concerns PXR:RXRa (NR concentration 270 nM, RXRa partner concentration 90 nM). The method, boiled down: as §1
In assay [17] the test system is PXR homodimer (NR concentration 270 nM). The essentials:
as §1

Assay [18] deals with RARa:RXR (NR concentration 270 nM, RXRa partner concentration 90 nM). The method, boiled down: as §1
Assay [19] has as its system RARa homodimer (NR concentration 270 nM). The method, boiled down:
as §1

The subject of assay [20] is RARb:RXRa (NR concentration 270 nM, RXRa partner concentration 90 nM). The essentials:
as §1

Regarding ACAGACAGGTGATGAAGGTAACTCTGGCTATCAT, the PBM binding z-score in [1] was -0.247; in assay [2], -0.358; in assay [3], -0.109; in assay [4], -0.536; in assay [5], -0.538; in assay [6], -0.229. For the same sequence, the PBM binding z-score in [7] was 0.485; in assay [8], -0.185; in [9], 0.143; in [10] it was 0.132; in assay [11], 0.0322; in assay [12] it was 0.477. Further, the PBM binding z-score was 0.353 in assay [13]; 0.0262 in assay [14]; 0.0574 in assay [15]; -0.19 in assay [16]; -0.412 in assay [17]; 0.0777 in [18]. Moreover, the figures for the PBM binding z-score in assay [19] and in [20] were -0.252 and 0.114, respectively.
On to TCAGACAGGTGAATGTAACTCAGGTACGCAGTCG, for which the PBM binding z-score was 0.149 in assay [1]; 0.452 in [2]; 0.0267 in assay [3]; 0.271 in assay [4]; -0.401 in assay [5]; 0.789 in assay [6]. Besides, the PBM binding z-score in [7] was determined as 0.834; in assay [8] it was 1.72; in assay [9] it was 2.99; in [10] it was 2.36; in assay [11], 2.43; in [12] it was 0.904. The PBM binding z-score is -0.264 in assay [13]; -0.0774 in [14]; 0.0893 in assay [15]; 0.012 in assay [16]; -0.109 in assay [17]; 0.0859 in [18]. In addition, the PBM binding z-score in assay [19] is -0.00412; in [20], 0.652.
On to CCGACTGGGGCATGGTTACCATAACGCACAGCCA, for which the PBM binding z-score was -0.978 in assay [1]; -0.621 in assay [2]; -0.461 in assay [3]; -0.438 in assay [4]; -1.07 in assay [5]; 0.0592 in assay [6]. Also, the PBM binding z-score in [7] was 1.31; in assay [8], 1.11; in [9], -0.195; in assay [10], 0.273; in assay [11] it was 2.18; in assay [12], 2.5. Moreover, the PBM binding z-score in assay [13] is -0.776; in assay [14] it was -0.933; in [15], -0.129; in assay [16], -0.696; in assay [17] it was -0.585; in assay [18], -0.433. Besides, the results for the PBM binding z-score in [19] and in assay [20] were -0.847 and 0.396, respectively.
Regarding GTTACAGGGTCAGCTAGAGGCCAGAGTATGGAAA, the PBM binding z-score is 4.39 in [1]; 3.18 in assay [2]; -0.168 in assay [3]; 2.39 in [4]; 0.166 in [5]; 4.41 in assay [6]. The PBM binding z-score in assay [7] was found to be 3.35; in assay [8], 3.64; in assay [9] it was 0.837; in [10] it was 2.63; in assay [11], 1.9; in [12], 2.79. The PBM binding z-score in assay [13] was 0.0715; in [14], -0.0967; in assay [15], 2.41; in assay [16], 3.39; in [17] it was 0.141; in assay [18], 3.88. Moreover, the values for the PBM binding z-score in [19] and in [20] were 0.709 and 4.27, respectively.
As for TAGCCTAGGTTAGATCGGGCCAGTATACGCTATA, the PBM binding z-score is 0.436 in [1]; -0.519 in assay [2]; -0.629 in assay [3]; -0.408 in assay [4]; -0.862 in assay [5]; -0.226 in [6]. For the same sequence, the PBM binding z-score in assay [7] is 0.102; in assay [8], -0.562; in [9], -0.333; in assay [10], -0.187; in [11], -0.639; in [12] it was 0.069. The PBM binding z-score is -0.497 in [13]; -0.751 in [14]; -0.958 in assay [15]; -0.294 in assay [16]; -0.619 in assay [17]; 0.00533 in [18]. Also, the PBM binding z-score in assay [19] is -0.589; in assay [20] it was 0.0949.
For CCTACTGGGCCAAGGTCATGGATCAGTCAAAGCA, the PBM binding z-score in [1] is 3.04; in assay [2], 3.08; in assay [3], 0.47; in [4] it was 3.01; in assay [5] it was -0.724; in assay [6] it was 4.32. For the same sequence, the PBM binding z-score in [7] is 4.52; in assay [8] it was 4.76; in [9], 1.8; in assay [10], 3.69; in [11], 3.36; in assay [12], 4.9. Further, the PBM binding z-score is -0.856 in assay [13]; -0.00696 in assay [14]; 0.941 in assay [15]; 3.26 in [16]; 0.388 in assay [17]; 3.81 in assay [18]. Further, the PBM binding z-score in assay [19] turned out to be 0.247; in assay [20], 3.53.
As for GCTGCTACGTCAACTGATGGTCAGCTAAAGCTCG, the PBM binding z-score was -0.601 in [1]; -0.63 in assay [2]; -0.84 in assay [3]; -0.799 in assay [4]; -1.1 in assay [5]; -0.483 in [6]. Also, the PBM binding z-score in assay [7] is -0.201; in assay [8], -0.736; in assay [9], -0.808; in assay [10], -0.829; in assay [11] it was -0.232; in [12], -0.749. Moreover, the PBM binding z-score in assay [13] is -0.632; in assay [14], -1.06; in [15], -1.02; in assay [16], -0.736; in assay [17], -1.23; in [18], -0.62. Besides, the results for the PBM binding z-score in [19] and in assay [20] were -1.34 and -0.291, respectively.
